The record followed here is PubChem BioAssay AID1986 (Sanford-Burnham Center for Chemical Genomics, 2009).

The structures appear in SMILES notation. The campaign covered roughly 290,000 compounds. About 890 (0.31%) were called active. This is one part of a sample in which actives are shown more often than they occur. No stated cut-off is given here; in the data, active means inhibition mostly above about 52% (no sharp cut-off); inactive means mostly below about 76%.

A short description of this test: cell-free HIV fusion peptide-binding blockers – biochemical, uHTS, fluorescence dequenching, primary screen (AID 1986). The following applies: 30 min, stronger effect = higher value.
Where [1] appears, read: measured here: repeat confirmation average inhibition, at 18.6 µM.

As a reminder, the inhibition is the drop in the measured response relative to a control, in per cent. For the compound `CCn1nc(-c2ccccc2)nc2c(=O)n(C)c(=O)nc1-2`, the inhibition reads like this: (at 20 µM) 80.2% (active); under setting [1], 60.9%.

As for `COCCCNC(=O)Cn1cc(/C=C2\C(=O)NC(=O)N(c3ccccc3F)C2=O)c2ccccc21`, the inhibition (at 20 µM) is 159% (inactive).

Regarding `CC/C(=N\NC(=O)c1ccccc1O)c1c(O)n(C2CCCCC2)c(=O)[nH]c1=O`, the inhibition is, setting by setting: (at 20 µM) 51.3% (inactive); under setting [1], 46.2%.

`CCn1nc(/C=C/c2ccccc2)nc2c(=O)n(C)c(=O)nc1-2`: under “at 20 µM”, the inhibition was 1.1% (inactive).

In the case of `O=C1N(c2cccc(Cl)c2)C(c2cccnc2)N2CCCN12` (stereo unspecified), where the note is “at 20 µM”, the inhibition was -0.5% (inactive).

With `CCN(CC)C(=O)Cn1cc(C=C2C(=O)N(C)C(=O)N(C)C2=O)c2ccccc21`, under “at 20 µM”, the inhibition was 9.3% (inactive).

For the compound `O=C(COc1ccccc1)c1cn(Cc2ccccc2)c2ccccc12`, where the note is “at 20 µM”, the inhibition was 80.8% (active).

Regarding `Cc1cc(/C=C2\C(=O)NC(=O)N(Cc3ccccc3Cl)C2=O)c(C)n1-c1ccc(C(=O)O)cc1`, the inhibition reads like this: (at 20 µM) 67.8% (inactive); under setting [1], 40.6%.

On to `CC(C)n1c(=O)c(C=Nc2ccc(Br)cc2)c(O)n(Cc2ccco2)c1=O`, for which, under “at 20 µM”, the inhibition was 66.2% (active).

As to `COCCNC(=O)Cn1cc(/C=C2\C(=O)NC(=O)N(c3cccc(C)c3C)C2=O)c2ccccc21`, the inhibition (at 20 µM) is 90.2% (active) and the inhibition under setting [1] came to 50.7%.

`CCOP(=O)(OCC)C(NC(=O)C(C)C)C(Cl)(Cl)Cl` (stereo unspecified): the inhibition (at 20 µM) is 0.1% (inactive).

For the compound `CCn1nc(-c2cccs2)nc2c(=O)n(C)c(=O)nc1-2`, the inhibition (at 20 µM) is 1.6% (inactive).

For the compound `COc1ccc(-c2nc3ccc(C(=O)N4CCC5(CC4)OCCO5)cc3nc2-c2ccc(OC)cc2)cc1`, the inhibition (at 20 µM) was -1.1% (inactive).

As to `Cc1cc(/C=C2\C(=O)NC(=O)N(c3ccccc3)C2=O)c(C)n1-c1ccc(C(=O)O)c(Cl)c1`, the inhibition (at 20 µM) is 9.8% (inactive).

With `COc1ccc(C(=O)CC2(CC(=O)c3ccc(OC)cc3)C(=O)N(C)C(=O)N(C)C2=O)cc1`, for the setting “at 20 µM”, the inhibition was 3.7% (inactive).

On to `Cc1ccc(-n2c(O)c(C=NC3CCCC3)c(=O)[nH]c2=O)c(C)c1`, for which the inhibition (at 20 µM) was 2.6% (inactive).

`O=C1NC(=O)[C@]2(Cc3ccccc3N3CCN(c4ccccc4)CC32)C(=O)N1Cc1ccccc1` (stereo partly specified): the inhibition (at 20 µM) is 1.5% (inactive).

For the compound `CCn1cc(C=C2C(=O)N(C)C(=O)N(C)C2=O)c2ccccc21`, the inhibition (at 20 µM) is 6.6% (inactive).

As to `CN1CCN(c2ccccc2N)CC1`, the inhibition (at 20 µM) is 1.6% (inactive).

Turning to `CCOC(=O)Cn1cc(C=C2C(=O)N(C)C(=O)N(C)C2=O)c2ccccc21`, the inhibition is 58.4% (active) (at 20 µM) and 149% under setting [1].

On to `COCCNC(=O)Cn1cc(C=C2C(=O)NC(=O)NC2=O)c2ccccc21`, for which, where the note is “at 20 µM”, the inhibition is 43.1% (inactive).

For the compound `O=C(O)Cn1cc(C=C2C(=O)NC(=O)NC2=O)c2ccccc21`, under “at 20 µM”, the inhibition was 4.8% (inactive).

Regarding `CCC(=O)c1cn(Cc2ccccc2)c2ccccc12`, where the note is “at 20 µM”, the inhibition was -1.1% (inactive).

With `O=C(O)c1ccc(N=Cc2c(O)[nH]c(=O)[nH]c2=O)cc1`, where the note is “at 20 µM”, the inhibition was 15.8% (inactive).

In the case of `CC(C)n1c(=O)c(C=Nc2ccc(Cl)cc2)c(O)n(Cc2ccco2)c1=O`, the inhibition was 52.7% (inactive) (at 20 µM) and 4.1% under setting [1].

For `CC1Oc2cc3c(-c4c(O)cc(O)c5c(O)c6c(cc45)OC(C)C(C)C6=O)c(O)cc(O)c3c(O)c2C(=O)C1C` (stereo unspecified), where the note is “at 20 µM”, the inhibition is 54.2% (active).

Turning to `O=C(NCc1ccccn1)c1ccccc1Cl`, the inhibition (at 20 µM) is -1.3% (inactive).

For the compound `Cc1cc(/C=C2\C(=O)NC(=O)N(Cc3ccccc3)C2=O)c(C)n1-c1ccc(Cl)c(C(=O)O)c1`, the inhibition (at 20 µM) is 52.5% (active).

As for `CCOC(=O)C1(c2ccccc2)CCN(CCC(=O)Nc2ccccc2OC)CC1`, the inhibition (at 20 µM) is 1.8% (inactive).

Turning to `CCOC(=O)c1c(C)c(P(=S)(N2CCOCC2)N2CCOCC2)n(C)c1C`, for the setting “at 20 µM”, the inhibition is -1.8% (inactive).

In the case of `CCOC(=O)c1cc(CC)sc1/N=C/C1C(=O)NC(=S)NC1=O`, for the setting “at 20 µM”, the inhibition is 30.8% (inactive).

Regarding `CC(=O)c1ccc2c(c1)C1C(Cl)C(Sc3ccccc3[N+](=O)[O-])CC1C(C(=O)O)N2` (stereo unspecified), the inhibition by setting is: (at 20 µM) 54.5% (inactive); under setting [1], 1.3%.

With `COC(=O)Cn1cc(C=C2C(=O)N(C)C(=O)N(C)C2=O)c2ccccc21`, the inhibition reads like this: (at 20 µM) 118% (active); under setting [1], 98.7%.

With `CC(C)(C)C(=O)c1cn(Cc2ccccc2)c2ccccc12`, the inhibition (at 20 µM) was -0.8% (inactive).

Regarding `Cc1ccc2c(c1Cl)NC(C(=O)O)C1CC(Sc3ccccc3[N+](=O)[O-])C(Cl)C21` (stereo unspecified), the inhibition (at 20 µM) is 63% (inactive) and the inhibition under setting [1] stood at 28%.

For the compound `CCN1C(=O)NC(=O)/C(=C\c2cn(CC(=O)N3CCCCC3)c3ccccc23)C1=O`, the inhibition (at 20 µM) was 92.7% (active).

On to `CC1=C(C(=O)O)N2C(=O)C(NC(=O)Cc3ccccc3)C2SC1` (stereo unspecified), for which the inhibition (at 20 µM) was 3.3% (inactive).

Regarding `COCCNC(=O)Cn1cc(/C=C2\C(=O)NC(=O)N(c3ccccc3F)C2=O)c2ccccc21`, the inhibition (at 20 µM) was 159% (inactive).

With `O=C(Cn1cc(C=C2C(=O)NC(=O)NC2=O)c2ccccc21)NCC1CCCO1` (stereo unspecified), the inhibition (at 20 µM) is 61.4% (active) and the inhibition under setting [1] stood at 112%.

For the compound `O=C(O)c1cccc2c1NC(C(=O)O)C1CC(Sc3ccccc3[N+](=O)[O-])C(Cl)C21` (stereo unspecified), the inhibition (at 20 µM) was 63.2% (active).

`CC(C)n1c(=O)c(C=Nc2ccc(F)cc2)c(O)n(Cc2ccco2)c1=O`: for the setting “at 20 µM”, the inhibition was 0.1% (inactive).

Regarding `CCOC(=O)C1CCN(Cc2ccc(Cl)nc2)CC1`, the inhibition (at 20 µM) was -0.9% (inactive).

`CN1C(=O)C(=Cc2cn(CC(=O)N3CCCC3)c3ccccc23)C(=O)N(C)C1=O`: the inhibition (at 20 µM) is 9.1% (inactive).

As for `COC(=O)N(C)c1ccc(C(O)(C(=O)OC)C(F)(F)F)cc1` (stereo unspecified), the inhibition (at 20 µM) is 0% (inactive).

In the case of `COC(=O)Cn1cc(C=C2C(=O)NC(=O)NC2=O)c2ccccc21`, the inhibition (at 20 µM) was 10% (inactive).

With `CC(Cc1ccccc1)[n+]1cc(/N=C(\[O-])Nc2ccccc2)on1` (stereo unspecified), the inhibition (at 20 µM) was -1.8% (inactive).
